Experimental data from the supplement of paper PMC10849652.
The full data set covers some 8,800 targets. This sample favours those with a hit. About 0.5% of all pairs of compound and target were hits. Unmarked numbers belong to inactive results.

compound: C1=CC=C(C=C1)[C@H](COC2=CC3=C(C=C2)NC(=O)N3)NC(=O)C4=CC=CN(C4=O)CC5=CC(=C(C=C5)F)F; assay: log2 fold change, soluble protein after heating vs DMSO (PISA); higher = thermal stabilisation; K562 lysate, 10 uM; active = over 0.2 and 3.5 SD of the protein, either way, in both replicates (recomputed)
In short: (§1)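 Soluble protein was defined as the supernatant remaining after 21,000xg for 90 min, following pooling of heated aliquots and adjustment to 0.5% NP-40 at 4°C. Before that, crude K562 extract at 1 mg/mL protein in PBS pH 7.4 with 1 mM MgCl2 was treated with 10 μM compound for 30 min and heated for 3 min across 48°C-58°C. Quantification used TMTpro 16plex LC-MS/MS with channel sums equalised, and values are log-two fold changes in thermal stability relative to solvent controls from duplicates.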

Chain of UniProt Q9BW19 (Q9BW19 whole entry, looked up): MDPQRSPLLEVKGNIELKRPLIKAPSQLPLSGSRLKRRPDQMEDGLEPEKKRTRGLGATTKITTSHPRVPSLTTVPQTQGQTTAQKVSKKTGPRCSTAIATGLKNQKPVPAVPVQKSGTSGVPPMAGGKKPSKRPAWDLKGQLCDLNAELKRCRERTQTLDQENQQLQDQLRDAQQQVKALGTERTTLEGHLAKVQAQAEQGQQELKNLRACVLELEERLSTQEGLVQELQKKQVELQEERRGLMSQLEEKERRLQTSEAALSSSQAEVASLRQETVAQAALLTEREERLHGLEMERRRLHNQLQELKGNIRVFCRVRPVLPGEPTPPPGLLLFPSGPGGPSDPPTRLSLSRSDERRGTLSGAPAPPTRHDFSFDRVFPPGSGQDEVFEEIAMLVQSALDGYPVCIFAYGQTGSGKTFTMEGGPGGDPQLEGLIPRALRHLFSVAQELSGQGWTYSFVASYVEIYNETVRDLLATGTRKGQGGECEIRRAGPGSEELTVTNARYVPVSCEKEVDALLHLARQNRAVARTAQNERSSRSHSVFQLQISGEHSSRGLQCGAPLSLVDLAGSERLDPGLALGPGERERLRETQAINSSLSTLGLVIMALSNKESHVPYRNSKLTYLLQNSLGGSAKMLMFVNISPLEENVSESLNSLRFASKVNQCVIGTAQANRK
Chain of UniProt Q8N4N3 (Q8N4N3 whole entry, looked up): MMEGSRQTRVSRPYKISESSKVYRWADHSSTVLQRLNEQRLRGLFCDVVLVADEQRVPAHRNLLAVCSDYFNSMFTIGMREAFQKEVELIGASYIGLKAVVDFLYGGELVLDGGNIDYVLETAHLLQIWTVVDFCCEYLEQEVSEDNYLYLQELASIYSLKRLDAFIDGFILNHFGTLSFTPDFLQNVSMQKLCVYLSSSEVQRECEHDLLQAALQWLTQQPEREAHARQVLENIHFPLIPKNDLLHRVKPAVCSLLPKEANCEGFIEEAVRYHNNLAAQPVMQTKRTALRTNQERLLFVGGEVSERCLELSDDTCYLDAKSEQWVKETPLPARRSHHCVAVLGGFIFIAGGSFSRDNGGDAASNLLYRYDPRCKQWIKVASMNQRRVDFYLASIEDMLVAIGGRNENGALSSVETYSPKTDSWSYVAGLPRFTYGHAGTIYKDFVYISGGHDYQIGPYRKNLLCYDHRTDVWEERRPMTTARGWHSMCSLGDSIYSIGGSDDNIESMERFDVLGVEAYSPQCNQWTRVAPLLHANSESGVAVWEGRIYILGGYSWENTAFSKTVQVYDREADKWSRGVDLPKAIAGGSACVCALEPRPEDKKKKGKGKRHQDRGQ
Chain of UniProt Q9NQ29 (Q9NQ29 whole entry, looked up): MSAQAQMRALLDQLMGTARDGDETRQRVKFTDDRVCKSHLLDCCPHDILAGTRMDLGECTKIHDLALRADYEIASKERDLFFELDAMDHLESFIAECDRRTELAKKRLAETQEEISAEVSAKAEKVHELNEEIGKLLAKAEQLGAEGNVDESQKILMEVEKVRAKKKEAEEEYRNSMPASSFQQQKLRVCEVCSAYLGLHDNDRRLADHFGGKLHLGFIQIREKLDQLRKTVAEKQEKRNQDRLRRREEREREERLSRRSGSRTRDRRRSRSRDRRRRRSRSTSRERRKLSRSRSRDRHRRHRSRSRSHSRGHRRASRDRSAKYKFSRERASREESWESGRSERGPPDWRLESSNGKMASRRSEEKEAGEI
Chain of UniProt Q96II8 (Q96II8 whole entry, looked up): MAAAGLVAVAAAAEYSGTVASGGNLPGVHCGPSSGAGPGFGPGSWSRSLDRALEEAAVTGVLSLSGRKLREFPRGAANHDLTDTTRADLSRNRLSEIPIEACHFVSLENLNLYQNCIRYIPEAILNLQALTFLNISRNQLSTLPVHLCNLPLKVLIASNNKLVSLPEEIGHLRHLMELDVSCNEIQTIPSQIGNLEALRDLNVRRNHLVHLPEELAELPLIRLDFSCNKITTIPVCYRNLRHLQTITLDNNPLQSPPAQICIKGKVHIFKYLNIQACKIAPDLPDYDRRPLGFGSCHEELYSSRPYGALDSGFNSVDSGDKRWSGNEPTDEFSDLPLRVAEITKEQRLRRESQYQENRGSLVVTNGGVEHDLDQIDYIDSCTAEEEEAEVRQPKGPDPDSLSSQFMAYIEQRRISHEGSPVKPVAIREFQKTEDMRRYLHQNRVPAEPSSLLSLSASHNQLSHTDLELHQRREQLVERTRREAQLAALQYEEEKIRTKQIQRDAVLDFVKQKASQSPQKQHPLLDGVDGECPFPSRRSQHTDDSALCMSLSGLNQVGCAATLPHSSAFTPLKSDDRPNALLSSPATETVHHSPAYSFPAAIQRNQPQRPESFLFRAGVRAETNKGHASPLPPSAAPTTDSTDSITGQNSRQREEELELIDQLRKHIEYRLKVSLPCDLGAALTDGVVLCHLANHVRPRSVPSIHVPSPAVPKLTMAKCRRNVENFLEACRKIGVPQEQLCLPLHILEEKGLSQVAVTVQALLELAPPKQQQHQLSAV
Chain of UniProt O14733 (O14733 whole entry, looked up): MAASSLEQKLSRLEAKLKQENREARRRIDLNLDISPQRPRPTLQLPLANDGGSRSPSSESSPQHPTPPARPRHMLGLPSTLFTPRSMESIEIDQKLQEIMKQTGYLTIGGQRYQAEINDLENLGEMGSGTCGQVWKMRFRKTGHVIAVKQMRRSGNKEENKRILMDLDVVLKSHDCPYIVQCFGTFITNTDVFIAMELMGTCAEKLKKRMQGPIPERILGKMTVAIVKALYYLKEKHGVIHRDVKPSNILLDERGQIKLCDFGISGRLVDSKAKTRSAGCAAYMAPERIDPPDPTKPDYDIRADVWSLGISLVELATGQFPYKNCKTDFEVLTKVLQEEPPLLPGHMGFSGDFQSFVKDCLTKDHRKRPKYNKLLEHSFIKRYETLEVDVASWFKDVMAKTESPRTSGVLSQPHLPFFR
Chain of UniProt O95777 (O95777 whole entry, looked up): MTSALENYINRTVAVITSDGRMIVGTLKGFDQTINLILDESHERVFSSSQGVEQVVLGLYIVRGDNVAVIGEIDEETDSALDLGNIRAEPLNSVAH
Chain of UniProt P45985 (P45985 whole entry, looked up): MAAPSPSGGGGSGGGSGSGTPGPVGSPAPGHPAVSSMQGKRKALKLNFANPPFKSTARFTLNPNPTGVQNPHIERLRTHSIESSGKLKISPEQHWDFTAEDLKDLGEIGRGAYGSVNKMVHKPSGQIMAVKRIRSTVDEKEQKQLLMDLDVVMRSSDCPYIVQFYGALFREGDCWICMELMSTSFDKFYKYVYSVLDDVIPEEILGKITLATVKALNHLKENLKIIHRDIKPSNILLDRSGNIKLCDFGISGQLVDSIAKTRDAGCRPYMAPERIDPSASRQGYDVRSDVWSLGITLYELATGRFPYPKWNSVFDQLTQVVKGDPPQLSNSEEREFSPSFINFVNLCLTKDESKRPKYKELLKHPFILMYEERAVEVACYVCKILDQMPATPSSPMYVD
Chain of UniProt Q6ZWT7 (Q6ZWT7 whole entry, looked up): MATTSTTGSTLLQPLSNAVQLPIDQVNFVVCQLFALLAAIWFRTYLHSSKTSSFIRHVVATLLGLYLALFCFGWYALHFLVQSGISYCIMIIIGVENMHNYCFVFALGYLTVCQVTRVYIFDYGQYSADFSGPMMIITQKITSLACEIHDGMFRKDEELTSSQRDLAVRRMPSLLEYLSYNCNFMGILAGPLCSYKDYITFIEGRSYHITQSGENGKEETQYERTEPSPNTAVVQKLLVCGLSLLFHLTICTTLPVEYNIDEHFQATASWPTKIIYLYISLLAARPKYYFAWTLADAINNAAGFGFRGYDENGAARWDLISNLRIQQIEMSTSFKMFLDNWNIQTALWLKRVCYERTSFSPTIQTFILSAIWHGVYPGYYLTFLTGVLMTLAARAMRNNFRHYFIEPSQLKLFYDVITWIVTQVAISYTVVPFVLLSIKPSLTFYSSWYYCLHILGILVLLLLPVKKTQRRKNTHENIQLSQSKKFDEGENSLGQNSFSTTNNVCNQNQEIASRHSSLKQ
Chain of UniProt P52732 (P52732 whole entry, looked up): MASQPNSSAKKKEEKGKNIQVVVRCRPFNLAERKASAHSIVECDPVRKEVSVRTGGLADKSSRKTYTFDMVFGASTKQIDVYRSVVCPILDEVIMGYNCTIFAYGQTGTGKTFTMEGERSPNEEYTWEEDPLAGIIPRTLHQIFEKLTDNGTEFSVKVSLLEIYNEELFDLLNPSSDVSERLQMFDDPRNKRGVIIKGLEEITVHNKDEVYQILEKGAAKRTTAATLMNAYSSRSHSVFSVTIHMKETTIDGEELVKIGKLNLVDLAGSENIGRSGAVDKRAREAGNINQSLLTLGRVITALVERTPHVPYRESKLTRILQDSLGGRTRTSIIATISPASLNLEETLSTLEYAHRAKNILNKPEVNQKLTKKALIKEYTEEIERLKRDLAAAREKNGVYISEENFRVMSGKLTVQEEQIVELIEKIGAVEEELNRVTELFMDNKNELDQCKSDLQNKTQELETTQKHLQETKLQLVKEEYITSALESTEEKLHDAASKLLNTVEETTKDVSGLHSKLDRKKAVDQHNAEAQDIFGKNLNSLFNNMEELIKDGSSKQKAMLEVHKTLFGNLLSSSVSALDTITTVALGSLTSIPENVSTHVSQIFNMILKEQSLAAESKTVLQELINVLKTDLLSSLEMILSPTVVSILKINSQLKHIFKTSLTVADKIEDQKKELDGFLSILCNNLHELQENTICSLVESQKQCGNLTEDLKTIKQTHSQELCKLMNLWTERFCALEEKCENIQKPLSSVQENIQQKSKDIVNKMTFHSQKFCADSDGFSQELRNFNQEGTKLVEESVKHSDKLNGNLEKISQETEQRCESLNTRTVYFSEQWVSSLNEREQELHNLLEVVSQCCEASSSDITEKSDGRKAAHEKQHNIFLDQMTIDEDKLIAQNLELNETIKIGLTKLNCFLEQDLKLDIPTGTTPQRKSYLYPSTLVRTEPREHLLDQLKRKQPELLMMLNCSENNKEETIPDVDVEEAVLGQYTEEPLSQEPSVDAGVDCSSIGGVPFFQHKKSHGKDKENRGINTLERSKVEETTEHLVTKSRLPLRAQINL

In order of falling log2 fold change:
1. MANEA (UniProt Q5SRI9)  0.146
2. MGAT5 (UniProt Q09328)  0.088
3. KPNA4 (UniProt O00629)  0.06
4. MPZL1 (UniProt O95297)  0.056
5. MAP7D3 (UniProt Q8IWC1)  0.056
6. KIFC1 (UniProt Q9BW19)  0.046
7. KIF26A (UniProt Q9ULI4)  0.044
8. KMT2A isoform 3 (UniProt Q03164)  0.043
9. MAPKAPK2 (UniProt P49137)  0.043
10. MBD2 (UniProt Q9UBB5)  0.042
11. MAP2K3 isoform 3 (UniProt P46734)  0.035
12. LYSMD3 (UniProt Q7Z3D4)  0.031
13. MAP4 (UniProt P27816)  0.027
14. MPI (UniProt P34949)  0.023
15. MRPL46 (UniProt Q9H2W6)  0.022
16. MRPL19 (UniProt P49406)  0.017
17. LUC7L (UniProt Q9NQ29)  0.011
18. MED17 (UniProt Q9NVC6)  0.009
19. KIF11 (UniProt P52732)  0.008
20. MLLT11 (UniProt Q13015)  0.007
21. LIMK1 (UniProt P53667)  0.007
22. METTL2A (UniProt Q96IZ6)  0.003
23. MAD2L1BP isoform 3 (UniProt Q15013)  0.003
24. MAT2B (UniProt Q9NZL9)  -0.008
25. MBOAT2 (UniProt Q6ZWT7)  -0.011
26. KPNA2 (UniProt P52292)  -0.016
27. MAP2K4 isoform 2 (UniProt P45985)  -0.018
28. MICU1 isoform 3 (UniProt Q9BPX6)  -0.018
29. L3HYPDH (UniProt Q96EM0)  -0.022
30. KLC2 (UniProt Q9H0B6)  -0.032
31. MLST8 (UniProt Q9BVC4)  -0.038
32. LRCH3 (UniProt Q96II8)  -0.038
33. KIF4A (UniProt O95239)  -0.042
34. LSM8 (UniProt O95777)  -0.057
35. MAP2K7 isoform 4 (UniProt O14733)  -0.072
36. KLHL36 (UniProt Q8N4N3)  -0.072
37. MGST1 (UniProt P10620)  -0.08
38. MRPL12 (UniProt P52815)  -0.084
39. MICU2 (UniProt Q8IYU8)  -0.132

compound: CC1=C(SC2=C1C(=N[C@H](C3=NN=C(N32)C)CC(=O)N)C4=CC=C(C=C4)Cl)C; assay: as above
In short: as §1

In order of rising log2 fold change:
1. MAP2K7 isoform 4 (UniProt O14733)  -0.261
2. KLHL36 (UniProt Q8N4N3)  -0.086
3. MICU2 (UniProt Q8IYU8)  -0.069
4. KPNA4 (UniProt O00629)  -0.068
5. MRPL19 (UniProt P49406)  -0.064
6. MLLT11 (UniProt Q13015)  -0.048
7. LRCH3 (UniProt Q96II8)  -0.044
8. MGAT5 (UniProt Q09328)  -0.027
9. MAP2K3 isoform 3 (UniProt P46734)  -0.021
10. LIMK1 (UniProt P53667)  -0.015
11. MPI (UniProt P34949)  -0.014
12. LSM8 (UniProt O95777)  -0.012
13. MRPL46 (UniProt Q9H2W6)  -0.012
14. KIF26A (UniProt Q9ULI4)  -0.011
15. MANEA (UniProt Q5SRI9)  -0.009
16. KIFC1 (UniProt Q9BW19)  -0.008
17. METTL2A (UniProt Q96IZ6)  -0.004
18. KIF11 (UniProt P52732)  -0.001
19. MBOAT2 (UniProt Q6ZWT7)  0
20. MAP2K4 isoform 2 (UniProt P45985)  0.005
21. MGST1 (UniProt P10620)  0.005
22. MAD2L1BP isoform 3 (UniProt Q15013)  0.005
23. MPZL1 (UniProt O95297)  0.006
24. MBD2 (UniProt Q9UBB5)  0.008
25. MAPKAPK2 (UniProt P49137)  0.008
26. MAP4 (UniProt P27816)  0.012
27. KIF4A (UniProt O95239)  0.012
28. LUC7L (UniProt Q9NQ29)  0.013
29. MAT2B (UniProt Q9NZL9)  0.014
30. MRPL12 (UniProt P52815)  0.015
31. KLC2 (UniProt Q9H0B6)  0.016
32. MED17 (UniProt Q9NVC6)  0.021
33. MICU1 isoform 3 (UniProt Q9BPX6)  0.027
34. KPNA2 (UniProt P52292)  0.027
35. MLST8 (UniProt Q9BVC4)  0.037
36. L3HYPDH (UniProt Q96EM0)  0.042
37. MAP7D3 (UniProt Q8IWC1)  0.057
38. LYSMD3 (UniProt Q7Z3D4)  0.063
39. KMT2A isoform 3 (UniProt Q03164)  0.09
